{"source": "PubChem BioAssay (EPA / NIEHS)", "note": "The source made the active and inactive calls. How the source made its calls: active means hit-call score of the fitted dose curve at least 0.9, where 1 is the maximum; inactive means score below 0.9."}
{"read-out": "Keratin 19 (KRT19), KRT19 (gene 3880)", "test": "LTEA_HepaRG_KRT19: Life Technologies and Expression Analysis (LTEA) Assay for Keratin 19 (KRT19) using HepaRG (AID 2283512)", "details": "mRNA level, 48 h; actives raise or lower the signal", "experimental": "LTEA_HepaRG is a cell based, multiplexed-readout assay that uses HepaRG, a human liver cell line, with measurements taken at 48 hours after chemical dosing on a 96-well plate.LTEA_HepaRG_KRT19 is one of 102 assay component(s) measured in the LTEA HepaRG cell culture assay. It is a marker of Cell proliferation, survival, death.Data from the assay component LTEA_HepaRG_KRT19 was analyzed into 1 endpoint. This assay endpoint, LTEA_HepaRG_KRT19, was analyzed with bidirectional fitting relative to DMSO as the negative control and baseline of activity. Using a type of inducible reporter, measures of mRNA induction for gain or loss-of-signal activity can be used to understand regulation of transcription factor activity. To generalize the intended target to other relatable targets, this assay endpoint is annotated to the filaments intended target family, where the subfamily is keratin.\nA total of 1060 chemcials from the ToxCast library were tested in eight-point concentration-response experiments. Cell culture and cytotoxicity assays were conducted at Thermo Fisher Scientific's Custom Services facility (Madison, WI). A single lot of human HepaRG cells (Thermo Fisher Scientific, Frederick, MD) was used for the cell culture experiments. 96-well format collagen type I coated plates of human HepaRG cells were prepared using established methods. Briefly, cryopreserved HepaRG cells were thawed, plated at a density of approximately 100,000 cells/well in HepaRG Thaw, Plate, and General Purpose media (HPRG770, Thermo Fisher Scientific), and incubated for 48 hours. 0.5% DMSO was selected as vehicle control to balance the requisite need of DMSO in HepaRG cultures to maintain differentiation (for example, baseline metabolism, proportions of hepatocytes vs. cholangiocytes), while enabling further hepatic receptor pathway activation (for example, PXR and CAR) in response to chemical exposure. 48 hours after plating, the culture medium was replaced with HepaRG Serum-Free Incudtion Media. Cells were exposed to each test chemical in duplicate and maintained in CO2 incubators for another 48 hours. Chemical plates were thawed to room temperature and 200x concentrations of treatment groups were prepared. 8-point conentration-reponse curves were made with the highest exposure at 100 uM, followed by half-log dilutions, all in 0.5% DMSO. Each test plate contained variouse controls, induction positive controls (1mM phenobarbital), cytotoxicity positive controls ([…] aflatoxin B1), vehicle controls (0.5% DMSO), and total lysis controls (0.5% DMSO). Cell morphology images were taken using an Essen IncuCyte FLR automated microscope, with six 96-well plates imaged in about 24 minutes. Images were captured and exported and JPEG files. Spent culture media was transfered to black-well plates for the LDH assay, and remaining media was sorted at -80 C for later use. Cells were treated with RLT buffer and frozen until shipped for gene expression analysis. Total RNA was isolated from the cell suspension in 75 uL of Buffer RLT (Qiagen, Germantown, MD 20874) by Quintiles/Expression Analysis (Durham, NC) using a custom isolation procedure. Total RNA from each plate well was transferred to a preamplification plate. Fluidigm's 96.96 Dynamic ArrayTM (Fluidigm, Amsterdam, the Netherlands) technology was used for gene expression analyses by quantitative reverse transcription polymerase chain reaction (qRT-PCR, performed by Quintiles/Expression Analysis, Durham, NC)89. Standard TaqManTM Assays (Applied Biosystems/ThermoFisher Scientific, Foster City, CA) were used to assess the expression of 93 genes selected based on their selectivity and sensitivity to important hepatic receptors known to be modulated by environmental chemicals; importance in human hepatocyte functionality; and hepatotoxicity. […]"}
{"smiles": "O=C(O)C(F)(F)C(F)(F)C(F)(F)C(F)(F)C(F)(F)F", "outcome": "inactive"}
{"smiles": "CC#Cc1cc(C)nc(Nc2ccccc2)n1", "AC50": "22.8 µM (active)"}
{"smiles": "CC(C)(O)C(=O)Nc1ccc([N+](=O)[O-])c(C(F)(F)F)c1", "outcome": "inactive"}
{"smiles": "ClC1=C(Cl)[C@]2(Cl)[C@@H]3[C@@H]4C[C@@H]([C@H]5O[C@@H]45)[C@@H]3[C@@]1(Cl)C2(Cl)Cl", "outcome": "inactive"}
{"smiles": "O=C(NC(=O)c1cc(F)c(F)cc1Cl)Nc1cc(F)ccc1N1CCC(C(=O)O)CC1", "outcome": "inactive"}
{"smiles": "Oc1ccc(C(c2ccc(O)cc2)(C(F)(F)F)C(F)(F)F)cc1", "outcome": "inactive"}
{"smiles": "Oc1ccc(Cl)cc1Cl", "outcome": "inactive"}
{"smiles": "CCC(C)c1cc([N+](=O)[O-])cc([N+](=O)[O-])c1O", "note": "(stereo not given)", "AC50": "2.53 µM (active)"}
{"smiles": "Cc1cccc([N+](=O)[O-])c1", "outcome": "inactive"}
{"smiles": "C[C@]12CCC(=O)C=C1CC[C@@H]1[C@@H]2CC[C@@]2(C)[C@H]1CC[C@]2(C)O", "outcome": "inactive"}
{"smiles": "O=S(=O)(O)C(F)(F)C(F)(F)C(F)(F)C(F)(F)C(F)(F)C(F)(F)F", "outcome": "inactive"}
{"smiles": "CCSC(=O)N(CC)C1CCCCC1", "outcome": "inactive"}
{"smiles": "ClC(Cl)=C(c1ccc(Cl)cc1)c1ccc(Cl)cc1", "outcome": "inactive"}
{"smiles": "CC(C)(c1ccccc1)c1ccc(O)cc1", "outcome": "inactive"}
{"smiles": "Cc1ccc(O)c(C)c1", "outcome": "inactive"}
{"smiles": "c1cc2ccc3cccc4ccc(c1)c2c34", "outcome": "inactive"}
{"smiles": "CCCCCCCCCC[N+](C)(C)CCCCCCCCCC", "outcome": "inactive"}
{"smiles": "Cc1ccccc1CO[C@@H]1C[C@@]2(C(C)C)CC[C@]1(C)O2", "outcome": "inactive"}
{"smiles": "Oc1c(Cl)c(Cl)c(Cl)c(Cl)c1Cl", "AC50": "6.33 µM (active)"}
{"smiles": "CC(c1ccc(O)cc1)(c1ccc(O)cc1)c1ccc(O)cc1", "AC50": "50 µM (active)"}
{"smiles": "CCC(=O)O[C@H]1CC[C@H]2[C@@H]3CCC4=CC(=O)CC[C@]4(C)[C@H]3CC[C@]12C", "outcome": "inactive"}
{"smiles": "O=S(=O)(O)C(F)(F)C(F)(F)C(F)(F)C(F)(F)F", "outcome": "inactive"}
{"smiles": "CCC(C)(c1ccc(O)cc1)c1ccc(O)cc1", "outcome": "inactive"}
{"smiles": "C[C@]12CCC(=O)C=C1CC[C@@H]1[C@@H]2CC[C@]2(C)C(=O)CC[C@@H]12", "outcome": "inactive"}
{"smiles": "Clc1ccc(C(Cl)(Cl)Cl)cc1", "outcome": "inactive"}
{"smiles": "N#Cc1ccc(N(CC(N)=O)CC(F)(F)F)cc1C(F)(F)F", "outcome": "inactive"}
{"smiles": "Cc1cc(-c2ccc(N)c(C)c2)ccc1N", "AC50": "30.8 µM (active)"}
{"smiles": "CCOP(=S)(OCC)SCSC(C)(C)C", "outcome": "inactive"}
{"smiles": "CN(C)CCO", "outcome": "inactive"}
{"smiles": "c1ccc(-c2ccccc2)cc1", "outcome": "inactive"}
{"smiles": "Cc1cc2c3c(c1)C(c1ccccc1)=N[C@@H](NC(=O)c1ccncc1)C(=O)N3CC2", "outcome": "inactive"}
{"smiles": "CCCN(CCC)N=O", "outcome": "inactive"}
{"smiles": "CN(C)c1nc(=O)n(C2CCCCC2)c(=O)n1C", "outcome": "inactive"}
{"smiles": "C=CC(=O)NCNC(=O)C=C", "outcome": "inactive"}
{"smiles": "O=C(N[C@H]1CN2CCC1CC2)c1cc2ccoc2cn1", "outcome": "inactive"}
{"smiles": "Cc1ccccc1O", "outcome": "inactive"}
{"smiles": "Cc1cccc(C)c1N", "outcome": "inactive"}
{"smiles": "COc1ccc(O)c(C(C)(C)C)c1", "outcome": "inactive"}
{"smiles": "CCCCCCOC(=O)c1ccccc1C(=O)OCCCCCC", "outcome": "inactive"}
{"smiles": "CCCCCCCCOC(=O)c1ccccc1C(=O)OCCCCCCCC", "outcome": "inactive"}
